# Screening data deposited in PubChem by several laboratories.
# An excerpt weighted towards active compounds, which were near 2.2% of everything screened.
# IEC-6 tox = counter-screen for KLF5 inhibitors: cytotoxicity in IEC-6 cells; actives 0.78% (n = 290,000); IEC-6 cytotoxicity, luminescence viability; inhibition, % at 5 µM; in the data active = inhibition above about 22%;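 note: 0% = plate median of test compound wells and 100% = cytotoxic reference compound wells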
# BaF3 tox = reduces parental Ba/F3 cell viability, JAK2V617F counter-screen | actives 1.1% (n = 220,000) | inhibition, % at 5.6 µM | CellTiter-Glo ATP luminescence | AID 1486;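 active = inhibition above a per-campaign cutoff, the mean inhibition of all tested compounds plus 3 SD, cut at about 27% in these data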;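 note: 0% = DMSO wells and 100% = JAK Inhibitor I control wells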
# Ba/F3 V617F tox = reduce viability of Ba/F3 cells dependent on JAK2V617F. Ba/F3 EpoR-JAK2V617F viability, ATP luminescence. AID 1446. inhibition, % at 5.6 µM. actives 1.1% (n = 220,000);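 active = inhibition above the campaign mean plus 3 SD over all tested compounds, cut at about 24% in these data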;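 note: cytokine-independent growth of Ba/F3 cells driven by EpoR plus mutant JAK2; 0% = DMSO-treated cells and 100% = JAK inhibitor I control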
# aSyn 5UTR inh = MLPCN primary screen, SNCA 5' untranslated region. alpha-synuclein 5'UTR reporter, inhibitor activity. inhibition, % (tested at 7.5 µM). actives 0.82% (n = 300,000); in the data active = inhibition above about 60%;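 note: H4 neuroglioblastoma cells stably carrying SNCA 5'UTR luciferase fusion; 0% = DMSO wells and 100% = positive control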
# KLF5 inhibitor = inhibitors of KLF5 expression. DLD-1 KLF5 promoter-luciferase reporter, luminescence. inhibition, % at 5 µM. actives 0.23% (n = 290,000). AID 1700;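 active = inhibition above a per-plate limit of that plate's mean compound inhibition plus 3 SD, cut at about 60% in these data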;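 note: 0% = DMSO wells and 100% = LY294002 at 200 µM; higher means less KLF5 promoter-driven luciferase light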
# APP transl inh = APP translation inhibition. inhibition, % at 2 µM. actives 0.82% (n = 190,000). SH-SY5Y APP 5'UTR-luciferase reporter, luminescence;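 active = inhibition above a set limit, derived from the sample mean plus 3 SD, cut at about 45% in these data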
# Active calls of the source: *; · = no result given.
SMILES,IEC-6 tox,BaF3 tox,Ba/F3 V617F tox,aSyn 5UTR inh,KLF5 inhibitor,APP transl inh
O=C(Nc1cccc(C(F)(F)F)c1)Nc1ccc(N2CCCC2)c(S(=O)(=O)Nc2ccccc2Cl)c1,1.8,1.9,-4.2,92.7*,-4.3,-10.9
O=C(NC1CCCC1)C(c1cccnc1)N(C(=O)c1ccco1)c1ccc(F)cc1 (configuration not stated),1.0,·,·,-6.9,3.2,·
C=C1/C(=C\C=C2/CCC[C@]3(C)[C@@H]([C@H](C)CCCC(C)(C)O)CC[C@@H]23)C[C@@H](O)C[C@@H]1O,1.7,2.8,44.9*,-0.1,-34.8,·
COc1ccc(C(=O)COC(=O)c2ccc(N(C)C)cc2)cc1,0.4,-0.1,-0.8,-64.0,-9.6,-12.5
Cc1ccc(NC(=O)CN2C(=O)S/C(=C\C(=O)Nc3ccc(Cl)cc3)C2=O)cc1,3.5,72.6*,5.5,-1.7,27.3,-10.8
Cn1c(N)c(C(=O)COC(=O)CSc2ccccc2)c(=O)n(C)c1=O,0.5,8.5,3.7,-3.8,-18.9,13.3
Nc1nc(NCCN2CCOCC2)nc(NCc2ccccc2)c1[N+](=O)[O-],1.3,-1.0,-2.5,38.4,8.0,·
CCOc1ccc(NC(=O)CCNS(=O)(=O)c2ccc3c(c2)CC(C)N3C(C)=O)cc1 (configuration not stated),-2.8,·,·,27.4,-9.4,·
CC(NC(=O)c1cc(COc2ccc3ncccc3c2)on1)c1ccc(F)cc1 (configuration not stated),7.1,36.4*,30.8*,2.8,-26.3,·
CCOC(=O)COc1ccc(S(=O)(=O)Nc2cccc(SC)c2)cc1,0.6,2.5,0.2,11.2,-1.3,68.7*
O=c1[nH]cc(F)c(=O)[nH]1,86.4*,82.7*,86.1*,-31.4,45.8,6.0
Oc1ccccc1/C=N/Nc1ccnc(SCc2ccccc2)n1,7.6,8.2,1.6,·,-18.4,56.2*
CCN1C(=O)C(=Cc2cccc(OC)c2Oc2ccc([N+](=O)[O-])cc2[N+](=O)[O-])SC1=S,7.1,·,·,80.3*,10.3,·
C=CCOc1ccccc1CNc1cccc(F)c1,-0.9,4.0,0.0,-48.5,-21.1,56.9*
CCCOc1ccc2nc(NC(=O)OC)[nH]c2c1,81.2*,74.7*,77.9*,83.9*,59.8,85.9*
Cc1cc(C)c(C(=O)COC(=O)Cn2c(C)csc2=O)cc1C,6.2,·,·,2.7,-36.2,·
COc1ccc(Cn2c(-c3ccc(Br)cc3)c[n+]3ccccc23)cc1,2.0,63.9*,72.0*,-142.6,-13.2,-84.9
O=C(CN1C(=O)NC2(CCCC2)C1=O)NNC(=O)c1ccccc1,·,·,·,3.5,·,·
C/C(=N\NC(=O)c1nnn(-c2nonc2N)c1CN(C)c1ccccc1)c1ccccn1,38.4*,·,·,88.4*,62.0*,·
CN(C)CCNC(=O)C12CC3(C)CC(C)(CC(C)(C3)C1)C2,2.3,58.9*,0.5,-9.1,-49.5,-4.2
O=C1/C(=C/c2ccccc2[N+](=O)[O-])COc2ccccc21,2.4,-3.3,3.7,-113.6,8.1,85.9*
Cc1ccc(S(=O)(=O)N(Cc2c(F)cccc2Cl)C(=O)N2CCN(C)CC2)cc1,·,·,·,7.4,·,·
COc1ccc(C2CC(c3cccs3)=NN2C(=O)CCl)cc1OC (configuration not stated),2.4,·,·,-26.4,17.5,·
CC(=O)c1c(C)n(-c2ccccc2Br)c2ccc(O)cc12,3.2,·,·,6.2,-9.4,·
COc1cc(C(=O)O/N=C2\C=CC(=O)C(C)=C2)cc(OC)c1OC,-1.9,32.0*,49.4*,-31.7,-17.3,-0.4
SMILES,IEC-6 tox,BaF3 tox,Ba/F3 V617F tox,aSyn 5UTR inh,KLF5 inhibitor,APP transl inh
COc1ccc(C(=O)/C(C#N)=N/Nc2ccccc2[N+](=O)[O-])cc1,3.8,2.3,-0.6,-26.1,-5.8,70.4*
Cc1cc(C)c(NC(=O)COC(=O)c2ccc([N+](=O)[O-])s2)c(C)c1,8.2,3.1,1.7,17.8,5.8,-12.5
Cc1ccc(CCNc2ccc3ccccc3c2)cn1,1.0,4.7,-1.2,19.1,-29.8,-10.1
Cc1cc(C(=O)COC(=O)c2ccccc2Br)c(C)n1CC1CCCO1 (configuration not stated),3.2,-13.8,3.7,53.6,55.7,·
CCCCCCCC(=O)Nc1ccc(C(=O)N/N=C/c2cccc([N+](=O)[O-])c2)cc1,-4.9,2.4,0.1,76.2*,-18.4,-0.4
COc1ccc(N2CCN(C(CNC(=O)C(=O)NC3CCCC3)c3ccco3)CC2)cc1 (configuration not stated),·,·,·,-7.7,·,·
COc1ccc(OC)c(N2C(N)=NC(N)=NC23CCCC3)c1,-1.0,0.4,2.6,-14.0,-22.2,7.3
COC(=O)Nc1nc2ccc(C(=O)c3ccc(F)cc3)cc2[nH]1,20.1,18.5,51.4*,99.2*,17.3,·
COc1cccc(CNC(=O)CC2Sc3ccccc3NC2=O)c1 (configuration not stated),0.5,59.0*,0.8,-16.3,-16.0,-11.8
COc1cc2c(cc1OC)C(c1ccccc1)=NCC2,1.7,5.2,1.9,22.7,-14.2,12.2
COc1cccc(Nc2nc(N)nc(CCl)n2)c1,2.9,-4.3,-3.5,-22.8,19.9,·
CCCCNc1nc2sc3c(c2c(=O)n1-c1cccc(Cl)c1)CCN(C)C3,-2.8,68.2*,80.3*,·,-18.6,·
O=C(CSc1ncccn1)Nc1ncc(C(F)(F)F)cc1Cl,1.5,1.6,0.5,6.2,-17.6,-32.4
OC[C@H]1O[C@@H](n2cnc3c(NC4CCCC4)ncnc32)[C@H](O)[C@@H]1O,-1.5,4.5,-3.0,30.8,-4.6,-10.0
CN(C)c1ccc(/C=C/c2nc3ccccc3s2)cc1,-0.5,1.1,1.3,81.1*,53.2,-13.7
C(#Cc1ccc(C#CCN2CCCC2)cc1)CN1CCCC1,1.5,8.2,4.8,-8.5,-1.3,-1.6
CNc1ccc(/C=C2\COc3ccccc3C2=O)cc1[N+](=O)[O-],-7.4,3.7,-1.4,-117.5,-26.7,-11.5
CCc1cc(C(=O)N(CC(C)C)c2c(N)n(Cc3ccccc3)c(=O)[nH]c2=O)sc1C,·,·,·,0.2,·,·
Cn1c(-c2ccc3c(c2)OCO3)cnc1NCc1cccc(O)c1,-1.2,90.4*,3.1,-46.7,-15.4,-32.5
O=C1SCC(c2ccccc2)=NN1Cc1ccccc1,3.1,32.4*,4.9,5.7,-71.2,14.5
O=C(CNC(=O)c1ccccc1)NCC(O)c1ccc([N+](=O)[O-])cc1 (configuration not stated),5.4,·,·,-2.3,-18.5,·
Cn1ncc(Br)c1NC(=O)Nc1ccc(OC(F)(F)F)cc1,11.2,31.8*,3.6,8.2,15.0,·
N#C/C(=N\Nc1cccc(C(F)(F)F)c1)C(=O)c1ccsc1,15.6,32.2*,18.1,-108.7,-62.3,·
C[n+]1c(/C=C/c2ccc3c(c2)OCO3)ccc2ccccc21,3.0,33.4*,41.3*,-149.8,-28.4,-185.0
Cc1ccc(Cl)c(NC(=S)N(CCCN2CCOCC2)Cc2ccco2)c1,6.2,35.7*,10.8,5.2,-2.4,-9.4
